Rab9 promoter act: activates the Rab9 promoter. Potency, µM (titrated, usually from 9.22 µM), without a hit: top-dose activation, negative = inhibition, actives largely listed as activators. 320,000 compounds, 2.8% hits. Huh7 Rab9 promoter-luciferase reporter, luminescence, 24 h; also: % of control where 0% means no effect; nearly all actives have a fitted effect of over 60% in size
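Luminescence read-out: Huh7 cells stably expressing Rab9-luciferase, treated 24 h with compound at 37 °C, then lysed with luciferase reagent for 10 min at ambient before reading.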
ELG1 DNA repair: ELG1-dependent DNA repair inhibition; HEK293T ELG1-luciferase reporter, luminescence, 16 h; DNA damage induced by 5-fluorouridine; AID 504467; Potency, µM (doses to about 46.1 µM), without a hit: at the highest dose activity change, negative = inhibition, usual class: inhibitors; 330,000 compounds, 2.3% hits; also: % is scaled to controls: 0 for no effect and ±100 for the full control effect; nearly all actives have a fitted effect of over 55% in size
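Reporter activity after DNA damage by 5-fluorouridine is monitored. Compound-treated cells incubate 16 hr at 37 °C, then ONE-Glo is added for 30 min before luminescence reading.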
ELG1 genotoxic: induces genotoxicity in HEK293T cells with luciferase-tagged ELG1. Potency, µM (top dose mostly 46 µM), without a hit: at the highest dose activity change, positive = activation, hits mostly activators. HEK293T ELG1-luciferase reporter, luminescence, 16 h. 330,000 compounds, 1.3% hits. AID 504466; also: % of control where 0% means no effect; nearly all actives have a fitted effect of over 60% in size
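ELG1-luciferase HEK293T cells, 2,000/well; compound pinned in; 16 hr, 37 °C, 5% CO2; ONE-Glo, 30 min RT; luminescence on CCD imager.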
NPC1 promoter act: activators of NPC1 promoter | Huh7 NPC1 promoter luciferase reporter, 24 h | Potency, µM (series often up to 9.22 µM), without a hit: at the top dose activation, hits mostly activators | 320,000 compounds, 2.4% hits | AID 485313; also: % of control where 0% means no effect; nearly all actives have a fitted effect of over 60% in size
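Luciferase expression driven by the NPC1 promoter was measured in stably transfected Huh7 cells after a 24 h compound incubation, using a luciferase reagent and a luminescence read.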
SMN2 splice enh: enhancers of SMN2 splice variant expression | HEK293 SMN2-luciferase splicing reporter, luminescence, 30-36 h | 210,000 compounds, 2.8% hits | Potency, µM (series often up to 46.1 µM), for the others: top-dose activity change, positive = activation, actives largely listed as activators | AID 1458; also: % of control where 0% means no effect; nearly all actives have a fitted effect of over 55% in size
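HEK293 cells carry an SMN2 […]–luciferase reporter in which exon 7 inclusion puts luciferase in frame. Cells were plated 10-12 h before compound addition, then incubated 30-36 h at 37C. ONE-Glo luminescence was read; sodium butyrate at 4.5 mM final served as control.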
FLuc modulator: firefly luciferase modulation, counter-screen for miR-21 project | P08659 | purified FLuc, Km substrates, luminescence inhibition | Potency, µM (doses to about 57.5 µM), for the others: top-dose activity change, negative = inhibition, actives largely listed as inhibitors | 360,000 compounds, 6.9% hits | AID 588342;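 also: plate controls were vehicle for no effect and reference inhibitor for full effect; nearly all actives have a fitted effect of over 55% in size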
Target sequence (P08659 whole entry, looked up): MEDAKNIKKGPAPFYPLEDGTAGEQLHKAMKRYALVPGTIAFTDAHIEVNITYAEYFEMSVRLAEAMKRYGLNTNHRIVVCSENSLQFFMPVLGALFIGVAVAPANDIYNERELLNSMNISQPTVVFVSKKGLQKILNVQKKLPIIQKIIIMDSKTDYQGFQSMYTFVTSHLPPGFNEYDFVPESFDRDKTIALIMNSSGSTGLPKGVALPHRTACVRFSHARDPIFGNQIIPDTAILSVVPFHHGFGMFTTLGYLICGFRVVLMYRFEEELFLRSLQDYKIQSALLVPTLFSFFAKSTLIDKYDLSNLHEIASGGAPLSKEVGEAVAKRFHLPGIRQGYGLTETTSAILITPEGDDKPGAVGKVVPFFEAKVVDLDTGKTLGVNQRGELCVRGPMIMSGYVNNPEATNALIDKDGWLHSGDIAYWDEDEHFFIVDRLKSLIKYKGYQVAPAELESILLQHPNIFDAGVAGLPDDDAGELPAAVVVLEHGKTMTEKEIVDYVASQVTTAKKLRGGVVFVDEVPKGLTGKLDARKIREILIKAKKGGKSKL
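Purified P. pyralis luciferase, 10 nM final, with Km-level 10 uM D-luciferin and 10 uM ATP in 50 mM Tris acetate pH 7.5, 10 mM Mg acetate, 0.01% Tween-20, 0.05% BSA; 6-point qHTS titration about 60 µM downward; luminescence read.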
* hit, by the source's call; u = inconclusive; x = not tested or not shown. An excerpt weighted towards active compounds, which were near 9.2% of everything screened. Calls follow the shape of the dose curve; as a rule, active = well fitted curve in the direction sought with a large enough effect; inconclusive = small, poorly fitted or top-dose-only effect, or another doubt; inactive = no such curve, though single readings can be large; an effect the other way counts as inactive or inconclusive. Potency is read from the fitted curve at half-maximal effect.

SMILES	Rab9 promoter act	ELG1 DNA repair	ELG1 genotoxic	NPC1 promoter act	SMN2 splice enh	FLuc modulator
O=C(NCc1ccccc1)C1CCN(S(=O)(=O)c2ccc3c(c2)CCCN3C(=O)C2CCC2)CC1	x	x	x	x	x	-9%
COCCCn1c(-c2cccc(Cl)c2)nc2c1c(=O)[nH]c(=O)n2Cc1ccccc1	7%	u	0%	-2%	x	1%
Cn1cc(C(=O)c2ccc(Cl)cc2Cl)cc1C(=O)N/N=C(\N)COc1ccc(Cl)cc1	-3%	18µM*	-13%	-7%	x	3%
COc1ccc2c(c1)C1=NN(/C(C)=C\C(C)=O)C(c3ccccc3)C1CC2 (stereo not given)	18%	u	16%	12%	-5%	19µM*
CCOC(=O)c1sc2nc(CSc3ccccc3)nc(N3CCCN(C)CC3)c2c1C	-39%	u	-15%	-4%	-7%	-3%
Clc1ccc(-c2nnc(-c3ccccc3Cl)o2)cc1	0.45µM*	u	u	0.63µM*	x	1.2µM*
Oc1c(Br)cc(Br)c(/C=N/n2c(-c3ccccc3)n[nH]c2=S)c1Br	-3%	-10%	-3%	-2%	x	-27%
O=C(N/N=C/c1ccc(O)c(O)c1O)/C(=C/c1ccc([N+](=O)[O-])cc1)NC(=O)c1ccccc1	-9%	u	2%	-3%	1%	11µM*
CCc1nc2ccc(C(=O)Nc3cccc(C(C)=O)c3)cc2nc1CC	-4%	18µM*	-1%	10%	x	u
CCOc1ccc(/C=N/NS(=O)(=O)c2ccc(C)cc2)cc1OC	2%	-12%	0%	-1%	x	-2%
COCCCn1c(SC(C)C(=O)Nc2c(C)n(C)n(-c3ccccc3)c2=O)n[nH]c1=O (stereo not given)	0%	-4%	2%	-1%	x	-1%
Cc1ccc2nc(C)cc(Nc3ccc([N+](=O)[O-])cc3)c2c1	-18%	u	5.8µM*	-21%	-108%	1%
COc1ccc(C(=O)/C=C/Nc2ccc([N+](=O)[O-])cc2)cc1	u	u	1%	u	u	-25%
COC(=O)c1cccc(NC(=O)c2cc3ccccc3o2)c1	0.71µM*	u	16%	0.71µM*	x	2.1µM*
CCOC(=O)N1CCN(C(=O)CCSc2ccccc2)CC1	2.8µM*	u	9.2µM*	u	u	17µM*
COC(=O)c1sc(NC(=O)c2ccc(Cn3cc(Cl)cn3)o2)c(C#N)c1C	-1%	u	-14%	1%	-14%	21µM*
COc1ccc(Nc2nc(C)c(-c3ccccc3)s2)cc1	4µM*	u	u	u	u	7.6µM*
CCCN(C(=O)CSc1nnc2ccccn12)C1CCS(=O)(=O)C1 (stereo not given)	-6%	11%	1%	0%	x	-1%
CCN(CC(=O)Nc1ccccc1C(F)(F)F)C(=O)c1ccc(N2CCCC2=O)cc1	0%	-25%	3%	-2%	x	0%
CN(C)CCCNC(=O)/C(=N\O)c1ccccc1	9%	3%	2%	-2%	-7%	6%
c1ccc(-c2nc3c4ccccc4ccn3c2CN2CCOCC2)cc1	12%	u	u	-3%	x	4.8µM*
COc1cccc(/C=N/NC(=S)Nc2cccc(C(=O)O)c2)c1O	-6%	u	2%	-3%	16µM*	0.19µM*
C=CCn1cccc(C(=O)Nc2ccc(OCC)cc2)c1=O	u	-6%	16%	u	-21%	17µM*
O=C(Nc1ccc([N+](=O)[O-])cn1)c1ccc2c(c1)OCO2	1.6µM*	u	14%	u	u	-6%
Cc1cccc(C(=O)Oc2ccc3ccc(O)cc3c2)c1	0%	-25%	1%	8%	x	24µM*
Cc1csc(NC(=O)COc2ccc3c(c2)CCC3)n1	3.5µM*	u	u	u	x	12µM*
O=C(Cc1cccs1)NCc1cccc(CNC(=O)Cc2cccs2)c1	0%	-2%	0%	-2%	12%	-3%
